Cy5 interf NS3h = Cy5 fluorescence quenchers or enhancers, artefact control for HCV NS3 helicase inhibitor project, biochemical, ChemBridge library, Cy5 readout. Cy5-dT15 DNA with NS3h, fluorescence interference; actives lie on both sides; signal over control mean, under 1 quenches. fluorescence interference ratio at 100 µM. 16,000 compounds, 6% hits;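 active = compound fluorescence over control fluorescence at most 0.8, a quencher, or at least a set upper limit, an enhancer; inactive = ratio between 0.8 and the set upper limit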
HCV NS3h FP = HCV NS3 helicase inhibitors, primary screen, biochemical, fluorescence polarization, ChemBridge library. Hepatitis C virus NS3 helicase. NS3h Cy5-dT15 DNA binding. inhibition, % at 100 µM. 16,000 compounds, 1.6% hits;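 active = inhibition above the average over every tested compound plus 3 SD, cut at about 40% in these data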
HCV NS3h conf = HCV NS3 helicase inhibitors, retest, confirmation, biochemical, fluorescence polarization, ChemBridge library. shares compounds with HCV NS3h FP. NS3h binding to Cy5-dT15 DNA. inhibition, % at 100 µM. 240 compounds, 20% hits;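 active = percent inhibition of 50% or more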
SSB-DNA FP CB = E. coli SSB-DNA binding inhibitors, counter-screen for HCV NS3 helicase inhibitor project, biochemical, fluorescence polarization, selected ChemBridge compounds; shares compounds with HCV NS3h FP; 240 compounds, 40% hits; AID 720486, 2013; E. coli SSB binding Cy5-dT15; inhibition, % at 100 µM;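 active = inhibition of at least 50%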;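 note: displacers lower Cy5 polarization so higher inhibition means more SSB displaced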
Target sequence (P0AGE0 whole entry, looked up): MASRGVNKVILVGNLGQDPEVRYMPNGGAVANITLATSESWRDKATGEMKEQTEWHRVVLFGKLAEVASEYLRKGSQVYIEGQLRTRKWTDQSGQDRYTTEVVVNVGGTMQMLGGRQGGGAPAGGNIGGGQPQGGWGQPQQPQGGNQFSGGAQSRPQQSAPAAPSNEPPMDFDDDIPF
Cy5 SSB interf = Cy5 fluorescence interference with SSB-bound oligo, artefact control for HCV NS3 helicase inhibitor project, biochemical, E. coli SSB, selected ChemBridge compounds. shares compounds with HCV NS3h FP. Cy5-dT15/E. coli SSB fluorescence interference; actives lie on both sides. fluorescence interference ratio at 100 µM. 240 compounds, 8% hits. AID 720487, 2013;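 active = fluorescence interference ratio at or above 1.2, signal boosting, or at or below 0.8, signal quenching; inactive = ratio between 0.8 and 1.2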;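 note: ratio of compound well signal to mean negative control signal so 1 means no effect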
Cy5 interf conf = Cy5-DNA-NS3h complex fluorescence interference, confirmation, artefact control for HCV NS3 helicase inhibitor project, biochemical, ChemBridge library; shares compounds with HCV NS3h FP; Cy5-dT15 DNA/NS3h fluorescence interference counterscreen; fluorescence interference ratio at 100 µM, hits read low; 240 compounds, 44% hits;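 active = fluorescence interference ratio at or below 0.8 quencher or at or above a set limitenhancer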;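 note: ratio of compound fluorescence to mean of negative controls so 1 means no interference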
Starred values were filed as active, the others as inactive; nt = no result given. Compounds with a hit are over-represented: about 7.6% of the library has one in this group of screens.

SMILES | Cy5 interf NS3h | HCV NS3h FP | HCV NS3h conf | SSB-DNA FP CB | Cy5 SSB interf | Cy5 interf conf
CCCN1C(=O)c2ccccc2NC1c1ccccc1F (configuration not stated) | 0.97 | 4 | nt | nt | nt | nt
CC(=O)Nc1ccc(N2C(=O)/C(=C/c3ccc([N+](=O)[O-])cc3)C=C2c2ccccc2)cc1 | 1.4* | 37 | 12 | 36 | 1.1 | 0.99
COc1ccc(N2C(=O)CC(Cc3ccccc3OC)C2=O)cc1 (configuration not stated) | 1 | 4 | nt | nt | nt | nt
CN(C)/C=C/C=C1\CC(=O)N(c2ccccc2)C1=O | 0.89 | 8 | nt | nt | nt | nt
CCOc1ccccc1NC1=C(Cl)C(=O)N(c2ccc(Br)cc2)C1=O | 1.1 | 11 | nt | nt | nt | nt
CC(C)N(Cc1ccccc1)C(=O)CCCOc1ccc(Cl)cc1Cl | 1 | 9 | nt | nt | nt | nt
COc1cc(/C=C2\C(=O)NC(=O)N(c3cc(C)cc(C)c3)C2=O)cc(OC)c1O | 1.1 | 8 | nt | nt | nt | nt
CCN(CC)CCCNC(=O)c1ccc(Cl)cc1 | 0.67* | 6 | nt | nt | nt | nt
O=C(O)c1cc(-c2ccc(/C=C3/Sc4ccccc4C3=O)o2)ccc1O | 0.97 | 110* | 61* | 102* | 0.84 | 0.69*
O=C1NC(=O)C(=Cc2cc(Br)ccc2OCc2cccc3ccccc23)C(=O)N1 | 0.86 | 48* | 26 | 72* | 0.87 | 0.91
COc1cc(/C=C2/C(=O)ON=C2c2ccc(Cl)cc2)ccc1O | 0.94 | 6 | nt | nt | nt | nt
CCC1=NN2C(=N)/C(=C/c3ccc(-c4cccc(C(=O)O)c4)o3)C(=O)N=C2S1 | 1 | 52* | 27 | 87* | 0.93 | 0.85
O=C1NC(=S)NC(=O)C1=Cc1ccc(OCc2ccccc2Cl)cc1 | 0.89 | 48* | 1 | 61* | 0.92 | 0.75*
CCOC(=O)c1cccc(N2C(=O)C=CC2=O)c1 | 0.94 | 55* | 34 | 10 | 0.96 | 0.86
N#CC(C#N)=Cc1ccc(-c2ccc(Cl)c(C(=O)O)c2)o1 | 1.1 | 43* | 23 | 41 | 0.97 | 0.79*
O=C(c1cn(-c2ccccc2)nc1-c1ccccc1)N1CCCCC1 | 0.9 | 9 | nt | nt | nt | nt
O=C(Nc1cc(C(F)(F)F)ccc1Cl)c1nc2nc(-c3ccccc3)cc(C(F)(F)F)n2n1 | 1 | 9 | nt | nt | nt | nt
O=C(O)CSc1nc2ccccc2c(=O)n1-c1ccccc1 | 1 | 0 | nt | nt | nt | nt
O=C(O)CN1C(=O)/C(=C\c2ccc(OC(=O)c3ccc(Cl)cc3Cl)cc2)SC1=S | 1 | 6 | nt | nt | nt | nt
CCOc1ccc(C(O)c2cnc(CC)n2C)cc1 (configuration not stated) | 0.98 | -2 | nt | nt | nt | nt
COCC(=O)Nc1nc2ccccc2s1 | 0.67* | -2 | nt | nt | nt | nt
Cc1ccccc1N1C(=O)NC(=O)/C(=C\c2ccc(OCc3cccc(C(=O)O)c3)cc2)C1=O | 1.1 | 42* | 21 | 68* | 0.91 | 0.8*
O=C(c1ccc(Cl)cc1)N1CCC(Cc2ccccc2)CC1 | 0.98 | 8 | nt | nt | nt | nt
CN1CCN(/N=C2/C(=O)Nc3ccccc32)CC1 | 0.97 | 12 | nt | nt | nt | nt
COc1ccc(O)c(-c2cc(-c3ccccc3C)[nH]n2)c1 | 0.9 | 26 | nt | nt | nt | nt
SMILES | Cy5 interf NS3h | HCV NS3h FP | HCV NS3h conf | SSB-DNA FP CB | Cy5 SSB interf | Cy5 interf conf
Cc1cc(Br)ccc1N1C(=O)/C(=C/c2cc(C)n(C)c2C)C(=O)NC1=S | 1.2* | -12 | nt | nt | nt | nt
Clc1ccc(-c2noc(-c3ccc(Cl)cc3Cl)n2)cc1 | 1.1 | 5 | nt | nt | nt | nt
CC1CCCN(C(=O)c2ccc(Cl)cc2)C1 (configuration not stated) | 1 | 2 | nt | nt | nt | nt
Cc1cc(/C=C(\C#N)C(=O)Nc2ccccc2)c(C)n1-c1cccc([N+](=O)[O-])c1 | 1 | 18 | nt | nt | nt | nt
CCOc1ccc(S(=O)(=O)N(CC(=O)Nc2ccc(C)cc2)c2ccc(C)cc2)cc1 | 0.97 | -5 | nt | nt | nt | nt
O=C1OC2C=CC(Br)=CC2C=C1C(=O)N1CCSC1c1ccc2c3c(cccc13)CC2 (configuration not stated) | 1 | 13 | nt | nt | nt | nt
CSc1ccc(S(=O)(=O)N(CC(=O)Nc2ccc(Cl)cc2)c2ccc(C)cc2)cc1 | 0.91 | 12 | nt | nt | nt | nt
Cc1ccc(N(CC(=O)Nc2ccc(Oc3ccccc3)cc2)S(C)(=O)=O)cc1 | 0.93 | 12 | nt | nt | nt | nt
Oc1ccc(Br)cc1C1N(c2ccccc2)CCN1c1ccccc1 | 0.95 | 10 | nt | nt | nt | nt
COc1cc(C=C2C(=O)NC(=O)NC2=O)cc([N+](=O)[O-])c1O | 0.89 | 48* | 34 | 60* | 0.89 | 0.95
CCOC(=O)C1=C(O)/C(=C/c2ccc(OC)c(OC)c2)SC1=Nc1ccc([N+](=O)[O-])cc1 | 0.99 | -37 | nt | nt | nt | nt
O=C(O)Cc1c[nH]c2ccc(O)cc12 | 0.81 | 90* | 78* | 110* | 0.88 | 0.91
CCOc1cc(C2C3=C(CC(C)(C)CC3=O)OC3=C2C(=O)CC(C)(C)C3)cc(Br)c1O | 0.99 | 6 | nt | nt | nt | nt
O=C(Nc1ccc2c(c1)OCO2)c1nn2c(c1Cl)NC(c1ccc(Br)cc1)CC2C(F)(F)F (configuration not stated) | 0.92 | 4 | nt | nt | nt | nt
CC(=O)c1ccc(-n2c(C)ccc2-c2ccccc2)cc1 | 1 | 6 | nt | nt | nt | nt
CN(C)c1ccc(NS(=O)(=O)c2ccc(N3C(=O)CCC3=O)cc2)cc1 | 0.92 | 50* | 32 | 61* | 1.1 | 0.96
O=C(COc1ccc2ccc(=O)oc2c1)c1ccc(-c2ccccc2)cc1 | 0.95 | 33 | nt | nt | nt | nt
O=C1NC(=O)N(c2ccc(Cl)cc2)C(=O)/C1=C/c1ccc(I)o1 | 1.3* | 56* | 26 | 78* | 1.1 | 0.82
O=C(Nc1ccc(Cl)cc1Cl)c1ccccc1F | 1.1 | 2 | nt | nt | nt | nt
CC(=O)Nc1ccc(-c2nc3ccc(-c4ccc5nc(-c6ccc(NC(C)=O)cc6)oc(=O)c5c4)cc3c(=O)o2)cc1 | 1 | 56* | 4 | 47 | 0.97 | 1
O=C1NC(=O)N(c2ccc(Cl)cc2)C(=O)/C1=C/c1ccc(-c2ccccc2C(=O)O)o1 | 1.2 | 44* | 56* | 30 | 0.95 | 0.91
O=C(NCc1cccs1)C(=O)Nc1cccc(C(F)(F)F)c1 | 0.86 | 11 | nt | nt | nt | nt
Cc1cc(=O)[nH]c(Nc2nc(C)c3cccc(C)c3n2)n1 | 1.1 | 36 | nt | nt | nt | nt
N#Cc1c(-c2ccccc2)cc(-c2ccc(Br)cc2)nc1N | 1.1 | 6 | nt | nt | nt | nt
COc1ccc(C(=O)NCCNc2ccc([N+](=O)[O-])cc2)cc1OC | 1.1 | 40 | 13 | 8 | 0.94 | 0.72*
Cc1ccc(-n2c(=O)c3cc4c(=O)n(-c5ccc(C)c(C)c5)c(=O)c4c(C(=O)c4ccccc4)c3c2=O)cc1C | 1.1 | 10 | nt | nt | nt | nt
O=C(O)CN1C(=O)c2cccc3c(Br)ccc1c23 | 1 | 7 | nt | nt | nt | nt
O=C(Cc1ccc(Br)cc1)Nc1ccc(F)cc1 | 1 | 4 | nt | nt | nt | nt

Bioassay records as filed in PubChem BioAssay.
